From PubChem BioAssay AID1347088 (National Center for Advancing Translational Sciences (NCATS), 2019)
Records with an inconclusive call do not appear. Where a call stands in place of a potency, no number is given. Active and inactive are the calls of the source. The call rests on the fitted dose curve.

assay: qHTS for Inhibitors of the Functional Ribonucleoprotein Complex (vRNP) of Lymphocytic Choriomeningitis Arenaviruses (LCMV): Viability assay - Alamar blue signal for LCMV Confirmatory Screen; settings: LCMV vRNP confirmatory screen cells; series mostly up to 53.9 µM

**Q.** Which Potency does the source give for O=C(Nc1ccc(Cl)c(Cl)c1)C1CC1 here?
**A.** inactive

**Q.** For CCc1cncnc1N1CCN(Cc2nc3ccc(C(F)(F)F)cc3[nH]2)CC1, which Potency is on record?
**A.** 35.2 µM (active)

**Q.** With CCCCC/C(C=O)=C\c1ccccc1 as the compound, how does the Potency read?
**A.** inactive

**Q.** With CC[C@@]1([C@@H]2O[C@@H]([C@H]3O[C@@](O)(CO)[C@H](C)C[C@H]3C)C[C@H]2C)CC[C@H]([C@]2(C)CC[C@]3(C[C@H](O)[C@@H](C)[C@@H]([C@@H](C)[C@@H](OC)[C@H](C)C(=O)O)O3)O2)O1 as the compound, how does the Potency read?
**A.** 5.95 µM (active)

**Q.** For CCC[C@H](N[C@@H](C)C(=O)N1[C@@H]2CCCC[C@H]2C[C@H]1C(=O)O)C(=O)OCC, which Potency is on record?
**A.** inactive

**Q.** With C[C@]12CC[C@@H](O)C[C@H]1CC[C@@H]1[C@H]2CC[C@]2(C)C(=O)CC[C@@H]12 as the compound, how does the Potency read?
**A.** inactive

**Q.** For CNCCCC1c2ccccc2C=Cc2ccccc21, which Potency is on record?
**A.** 27.3 µM (active)

**Q.** For O=C(CCCN1CCN(c2ccc(F)cc2)CC1)NC1c2ccccc2CSc2ccccc21 (centres undefined), which Potency is on record?
**A.** inactive

**Q.** With COc1cc2c(cc1OC)CC(=O)N(CCCN(C)C[C@H]1Cc3cc(OC)c(OC)cc31)CC2 as the compound, how does the Potency read?
**A.** inactive

**Q.** Which Potency does the source give for CCN(CC)C(=O)N[C@@H]1C=C2c3cccc4[nH]cc(c34)C[C@@H]2N(C)C1 here?
**A.** inactive

**Q.** For C=C1CC[C@@H]2[C@](C)(CO)[C@H](O)CC[C@@]2(C)[C@@H]1/C=C/C1=CCOC1=O, which Potency is on record?
**A.** inactive

**Q.** With Cc1ccccc1-n1c(Cn2nc(-c3cccc(O)c3)c3c(N)ncnc32)nc2cccc(C)c2c1=O as the compound, how does the Potency read?
**A.** inactive

**Q.** With O=C(Nc1ccccc1)Nc1ccc(-c2ccc(C(=O)[C@H]3CCC[C@H]3C(=O)O)cc2)cc1 as the compound, how does the Potency read?
**A.** inactive

**Q.** For CN1C(C(=O)Nc2ccccn2)=C(O)c2ccccc2S1(=O)=O, which Potency is on record?
**A.** inactive
